About 83,000 compounds went through this panel and 20% of them were active in at least one assay; those are over-represented in the sample as a whole.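 Percent growth is the endpoint: 0 to 100 indicates growth inhibition (40 means 60% inhibition), 0 means no net growth, and negative values indicate cell death.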 Values without a mark were called inactive. Calls of active or inactive are those of the source. The calls were made as follows: active = growth percent below 10; inactive = the rest.

Some test systems named below: SR leukemia; RPMI-8226 leukemia; OVCAR-8 ovarian; OVCAR-4 ovarian; SK-OV-3 ovarian; IGROV1 ovarian; OVCAR-3 ovarian; HS 578T breast; NCI/ADR-RES ovarian; OVCAR-5 ovarian.
What all share (assay): NCI-60 one-dose screen, 48 h (100 = growth as untreated, 0 = no growth, -100 = all killed)
Holding throughout (details): 10 µM unless noted

With `O=C1CCCCN1c1ccc(C2=NCCCN2)cc1`, the growth in the experiment on SR leukemia is 99.8%; with RPMI-8226 leukemia, 57.4%; in the experiment with OVCAR-8 ovarian, 104%; in the experiment on OVCAR-4 ovarian, 91.3%; with SK-OV-3 ovarian it was 119%; in the experiment with IGROV1 ovarian it was 95.9%. Moreover, the growth in the experiment with OVCAR-3 ovarian was 83.9%; in the experiment on HS 578T breast, 73.2%; with NCI/ADR-RES ovarian, 103%.
As to `C[C@@H]1NC(=O)[C@H](Cc2ccccc2)N(Cc2cccnc2)C1=O`, the growth in the experiment with SR leukemia was 96.9%; in the experiment on RPMI-8226 leukemia, 105%; in the experiment with OVCAR-8 ovarian, 102%; in the experiment with OVCAR-4 ovarian, 102%; with SK-OV-3 ovarian, 99.2%; in the experiment with IGROV1 ovarian, 107%. Besides, the growth with OVCAR-3 ovarian is 110%; with HS 578T breast it was 94.3%; with NCI/ADR-RES ovarian, 104%.
For the molecule `COc1ccc(/C=N/Nc2c3ccccc3nc3ccccc23)cc1`, the growth in the experiment with SR leukemia was 95.6%; with RPMI-8226 leukemia, 83.8%; in the experiment with OVCAR-8 ovarian it was 97%; in the experiment on OVCAR-4 ovarian it was 81.7%; with SK-OV-3 ovarian it was 90.8%; with IGROV1 ovarian, 88.2%. For the same molecule, the growth in the experiment with OVCAR-3 ovarian was 91.7%; in the experiment with HS 578T breast, 93.1%; in the experiment on NCI/ADR-RES ovarian it was 102%.
On to `O=C(Nc1ncc(Cc2ccccc2)s1)c1sc2ccccc2c1Cl`, for which the growth in the experiment on SR leukemia is 16%; with RPMI-8226 leukemia it was 28%; in the experiment on OVCAR-8 ovarian, 27.8%; with OVCAR-5 ovarian, 41.8%; in the experiment with SK-OV-3 ovarian, 28.8%; in the experiment with IGROV1 ovarian it was 33.1%. Also, the growth in the experiment on OVCAR-3 ovarian is -30.6% (active); with NCI/ADR-RES ovarian, 16.1%.
With `Cc1ccc2c(c1)sc1nc(-c3c[nH]c4ccccc34)c(Nc3ccccc3)n12`, the growth in the experiment on SR leukemia is 97.2%; in the experiment on RPMI-8226 leukemia it was 102%; with OVCAR-8 ovarian, 104%; in the experiment with OVCAR-4 ovarian, 95.8%; in the experiment on SK-OV-3 ovarian it was -4.12% (active); in the experiment on IGROV1 ovarian, 104%. For the same molecule, the growth in the experiment on OVCAR-3 ovarian was 99.2%; with HS 578T breast, 98.7%; in the experiment on NCI/ADR-RES ovarian it was 104%.
As to `C[C@@H]1CN(c2cnc(C(=O)Nc3cc(F)cc4cccnc34)cn2)C[C@H](C)N1`, the growth was 28.6% with SR leukemia; 61.1% in the experiment on OVCAR-8 ovarian; 83.9% in the experiment on OVCAR-5 ovarian; 12.7% in the experiment on OVCAR-4 ovarian; 86.2% in the experiment on SK-OV-3 ovarian; 78.9% in the experiment on IGROV1 ovarian. Also, the growth in the experiment with OVCAR-3 ovarian was 39.5%; in the experiment on HS 578T breast it was 76.8%; in the experiment with NCI/ADR-RES ovarian, 66%.
Regarding `O=c1cc(-c2ccccc2)nc(SCc2nc3cc(Cl)c(Cl)cc3[nH]2)[nH]1`, the growth in the experiment with SR leukemia is 6.56% (active); with OVCAR-8 ovarian, 104%; with OVCAR-5 ovarian it was 95.2%; in the experiment on OVCAR-4 ovarian, 101%; in the experiment on SK-OV-3 ovarian it was 92.4%; with IGROV1 ovarian, 101%. Besides, the results for the growth in the experiment with OVCAR-3 ovarian, in the experiment on HS 578T breast and with NCI/ADR-RES ovarian were 106%, 105% and 97%, respectively.
In the case of `Nc1c(Br)cc2c(c1Br)Cc1cc([N+](=O)[O-])ccc1-2`, the growth in the experiment on SR leukemia is 64.3%; with OVCAR-8 ovarian, 95.4%; in the experiment with OVCAR-5 ovarian it was 112%; in the experiment with OVCAR-4 ovarian, 85.4%; in the experiment with SK-OV-3 ovarian, 92.2%; with IGROV1 ovarian, 135%. Further, the growth in the experiment with OVCAR-3 ovarian was 111%; in the experiment on HS 578T breast, 104%.

These data come from PubChem BioAssay (NCI).
